This excerpt belongs to a sample that is enriched for hits.
Shiga inhibitor = Shiga toxin inhibition; Vero cells, Shiga toxin protein synthesis inhibition reporter; inhibition, % at 38.7 µM; actives 9.2% (n = 290,000); in the data active = inhibition mostly above about 28%, no sharp cut-off; inactive = mostly below about 43%; note: 0% is about no effect
LASV entry inh = Lassa virus entry inhibition; actives 1.2% (n = 300,000); AID 540256; Lassa virus pseudotype entry inhibition, cell reporter; Potency, µM (top dose mostly 37.9 µM), inactives show at the highest dose activity change, negative = inhibition, hits mostly inhibitors; calls by dose curve; tested in HEK293 cells; note: potency is the fitted concentration of half-maximal effect; % is set by controls: 0 for no effect and ±100 for the full control effect; nearly all actives have a fitted effect of over 50% in size
MARV entry inh = inhibitors of Marburg virus binding or cell entry. Marburg virus pseudotyped entry inhibition, cell reporter. Potency, µM (series often up to 37.8 µM), for the others: at the highest dose activity change, negative = inhibition, hits mostly inhibitors. actives 1.8% (n = 300,000). AID 540276; calls by dose curve; tested in HEK293 cells; note: potency is the fitted concentration of half-maximal effect; % is set by controls: 0 for no effect and ±100 for the full control effect
Cycloheximide cs = counter-screen hit for Shiga toxin inhibitors, cycloheximide; cell reporter, cycloheximide protein synthesis inhibition counterscreen; max response, %; actives 12% (n = 300,000); AID 2314; in the data active = max response mostly above about 13%, no sharp cut-off; inactive = mostly below about 14%; note: read at 38.3 µM for the half of the compounds with a filed dose; 0% is about no effect
AMA1-RON2 inh = AMA1-RON2 (P. falciparum) interaction inhibition; AID 720542; AlphaScreen AMA1-biotinylated RON2 peptide binding; actives 0.2% (n = 360,000); Potency, µM (titrated, usually from 58.2 µM), inactives show at the highest dose activity change, negative = inhibition, hits mostly inhibitors; active = well fitted inhibition curve with a large enough effect; inconclusive = small, poorly fitted or top-dose-only effect; inactive = no such curve, though single readings can be large or run the other way;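 note: potency is the fitted concentration of half-maximal effect; 0% = vehicle wells and -100% = peptide control; nearly all actives have a fitted effect of over 45% in size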
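AMA1 (3D7) with his tag at 25 nM final met compounds first, then biotinylated RON2 peptide at 25 nM; detection used donor plus acceptor beads, 10 µg/mL apiece, read by AlphaScreen after 30 min at room temperature.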
* hit, by the source's call; ? = inconclusive; . = no result given; + = active, no number; ! = not confirmed by another sample; [ ] = another dose, or the depositor's remark.

SMILES	Shiga inhibitor	LASV entry inh	MARV entry inh	Cycloheximide cs	AMA1-RON2 inh
CCCCc1nc2cc(C(=O)NCCc3c(C)n[nH]c3C)ccc2o1	.	-8%	-2%	.	-5%
COc1cccc(CN2CC(C(=O)NCCCc3ccc(C)cc3)CCC2=O)c1 (stereo not given)	48	.	.	19*	-14%
Cc1csc(NC(=O)CSc2nc3sc(C)c(C)c3c(=O)[nH]2)n1	26	15%	16%	2	-2%
Cc1cc(C)cc(NC(=O)C(=O)NC(C)c2ccccc2)c1 (stereo not given)	.	-1%[46.1 µM]	.	.	.
Nc1c(S(=O)(=O)c2cccs2)c2nc3ccccc3nc2n1CCc1ccccc1	0	.	1%	0	.
COc1ccccc1/C=C/C=N/NC(=O)c1ccc2nc[nH]c2c1	-20	.	.	-6	.
COc1ccc(-n2cc3ccc([N+](=O)[O-])cc3n2)cc1	115*	?	?	37*	-15%
O=C(CN1CCOCC1)Nc1ccc([N+](=O)[O-])cc1	-5	.	.	-2	51%
CC(C)(C)c1ccc(-c2nc(-c3ccncc3)no2)cc1	63*	?	?	32*	-2%
COC(=O)C1=C(C)N(CCC2=CCCCC2)C(=O)C1	24	-5%	-21%[46.1 µM]	21*	-3%
Clc1ccccc1C1SCC2Nc3ccccc3CN21 (stereo not given)	47	2%	?	49*	-7%
Cc1cc(N/N=C/c2ccc(O)cc2O)nc(-c2ccccc2O)n1	+	?	?	59*	110%
COc1ccccc1C(=O)N1CCN(c2nc3cc(C)c(C)cc3cc2C#N)CC1	1	10µM*	8.9µM*	-3	9%
Cc1ccc(S(=O)(=O)N[C@@H](CCCCN)C(=O)CCl)cc1	.	-34%	13µM*!	.	-19%
O=C(c1cc(-c2cccc(O)c2)on1)N1CCOCC1	23*	.	.	13*	4%
CCCCn1c(=N)n(CC(O)COc2ccccc2)c2ccccc21 (stereo not given)	-7	?	?	-5	5%
Cc1ccccc1OCC(=O)Nc1ccccc1-c1ccccc1	42*	.	0%	18*	14%
COc1ccc2[nH]cc(/C=C/C(=O)c3ccccc3)c2c1	131*	?	?	105*	-15%
CCCCCCCC(=O)N/N=C(\C)c1ccc(N)cc1	-17	.	.	10	.
COc1cccc(C(CNc2ccc(S(=O)(=O)N3CCN(C)CC3)cc2[N+](=O)[O-])N(C)C)c1 (stereo not given)	.	-11%	?	.	?
Cc1cc(C(=O)OCC(=O)NCc2ccco2)c(C)n1-c1ccc(F)cc1	22	10µM*	?	14	-2%
COc1ccc(NC(=O)NN2CCN(C)CC2)cc1OC	21*	.	.	27*	-17%
Cc1ccc(N(CCC#N)C(=O)CCl)cc1C	8	7.9µM*	7.1µM*	9	-5%
COc1ccc2c(CNCc3ccco3)c(C(=O)O)n(Cc3ccc(F)cc3Cl)c2c1	.	1%[46.1 µM]	.	.	.
COCCCNCCOCCOc1ccccc1-c1ccccc1	-3	?	?	-3	-5%
SMILES	Shiga inhibitor	LASV entry inh	MARV entry inh	Cycloheximide cs	AMA1-RON2 inh
CCc1cccc(NC(=S)Nc2cccc3ccccc23)c1	73	.	.	46*	88%
Cc1ccc(/C=N/NC(=O)C(=O)N/N=C/c2ccc(C)o2)o1	-5	-9%[46.1 µM]	-18%[46.1 µM]	0	61%
O=C(CSc1nnc(-c2cccnc2)n1-c1ccccc1)NCc1ccc2c(c1)OCO2	19	5%	12%[46.1 µM]	-3	-7%
Cc1ccccc1-c1nc(Cc2ccc(Cl)cc2)no1	42	25%	22%	25*	54%
CC(C)(C)c1cc(NC(=O)c2ccc(OC3CCCC3)cc2)no1	18	6%	9%	3	-8%
CCCCc1ccc(NC(=O)COCC)cc1	44*	1%	?	50*	0%
O=C1Nc2ccccc2Oc2cc([N+](=O)[O-])ccc21	42	10%[46.1 µM]	10%[46.1 µM]	31	-11%
Cc1ccccc1OCCC(=O)N(CC(C)C)c1c(N)n(Cc2ccccc2)c(=O)[nH]c1=O	.	.	.	.	17%
CCN1C(=O)CC(C(=O)OC)=C1C	-6	.	.	-3	-3%
CSc1ccccc1C(=O)NC1CCCCCC1	-6	2%	-2%	1	-1%
Clc1ccc2oc(-c3ccccc3)cc(=NCCCN3CCOCC3)c2c1	93*	.	?	25*	-6%
COc1ccccc1C1c2ccc3ccccc3c2Oc2ncn(CCCO)c(=N)c21 (stereo not given)	-19	?	?	-8	-17%
CC(C)COc1ccc(C(=O)Nc2ccc(NC(=O)c3ccco3)cc2)cc1	-7	2%[46.1 µM]	?	0	0%
CC(=O)N(C)C1=C(O)c2ccccc2C(=O)C1=O	18	0%	-1%	-5	7%
COC(=O)c1ccc(COc2ccccc2/C=C(\C#N)C(=O)Nc2ccc(C)cc2)cc1	99*	7%	?	87*	7%
COc1ccc(N=C2SCC(c3ccc(C)cc3)=NN2CCO)cc1	4	?	?	1	?
S=C(Nc1ccccc1)Nc1ccccn1	.	.	.	.	41%
CCCCC(=O)Nc1ccc(Br)cn1	61	21%	14%	22*	-10%
O=C(Nc1ccc(C(F)(F)F)cc1)C1(c2ccccc2)CC1	18	13%	-6%	12*	21%
CC(C)CC(=O)Nc1cccc(-c2nc3ccccc3o2)c1	62*	-1%	?	22*	-19%
CCOC(=O)CNC(=O)Cc1ccc(OC)cc1	20	-9%	3%[14.2 µM]	13*	-1%
Cc1sc2ncnc(N3CCC(C(=O)Nc4ccc(Br)cc4Br)CC3)c2c1C	.	?	11µM*	.	-1%
CN(C(=S)Nc1ccc(Oc2ccccc2)cc1)C1CCCCC1	-3	-7%	?	22*	75%
CC(C)C(=O)Nc1cccc(-c2nc3ccccc3o2)c1	11	5%	9%	5	-18%
CCn1c(=N)n(CC(O)COc2cccc(C)c2)c2ccccc21 (stereo not given)	1	0%	?	-5	-6%
CCN1C(=O)/C(=c2\o/c(=C3\C=Cc4ccccc4N3CC)c(=O)n2CC)SC1=S	3	-1%	4%	-4	-12%
COc1cccc(NC(=O)CC(=O)c2ccccc2)c1	100*	?	?	59*	-10%
O=C(CSC1=Nc2ccccc2N=C(c2ccc(F)cc2)C1)NCc1ccccc1Cl	.	-21%[46.1 µM]	.	.	.
c1ccc2oc(CCc3nc4ccccc4o3)nc2c1	20	-11%	?	15*	2%
Cc1ccc(C(=O)NC(=C(Cl)Cl)S(=O)(=O)c2ccccc2)cc1	161*	?	?	103*	2%
